93 compounds from PubChem BioAssay AID1974 (The Scripps Research Institute Molecular Screening Center, 2009) can be followed below.

Screen size: about 300,000 compounds; about 3,200 (1.1%) were called active.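 The calls were made as follows: active = inhibition above the campaign mean inhibition plus 3 SD (cut at about 35% in these data); inactive = the rest.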 Shown is part of a subset that was picked to be rich in actives.

For orientation: inhibition means the change of the read-out against control, counted positive when it falls.

Glutathione S-transferase omega-1 (Homo sapiens), sequence (P78417 whole entry, looked up): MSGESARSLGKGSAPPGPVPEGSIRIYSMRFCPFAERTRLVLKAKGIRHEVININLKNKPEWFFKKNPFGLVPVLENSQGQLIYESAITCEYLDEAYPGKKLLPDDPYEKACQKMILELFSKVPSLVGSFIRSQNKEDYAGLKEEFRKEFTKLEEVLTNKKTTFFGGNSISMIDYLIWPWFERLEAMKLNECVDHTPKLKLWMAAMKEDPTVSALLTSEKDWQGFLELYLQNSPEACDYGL

This assay has as its target Glutathione S-transferase omega-1 (Homo sapiens) (UniProt P78417). The assay is described as follows: human GSTO1 enzyme inhibition – biochemical, fluorescence polarization, counter-screen for RBBP9 inhibitor project, primary screen (AID 1974).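 Also: 0% = GSTO1-1 with DMSO and 100% = wells lacking GSTO1-1 enzyme.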 The settings on record: recombinant GSTO1, activity-based probe fluorescence polarization; at 5.96 µM; active compounds read high. For orientation: Fluorescence polarisation rises when a labelled molecule tumbles more slowly, as on binding a larger partner.
Turning to `CCCC(=O)Nc1ncnc2c1ncn2[C@@H]1O[C@@H]2OP(=O)(O)OC[C@H]2[C@H]1OC(=O)CCC`, the inhibition was -0.48% (inactive). Take `CC(C)(C)OC(=O)c1c(N)n(CCCN2CCCC2=O)c2nc3ccccc3nc12`: the inhibition is 63.9% (active). Regarding `CS(=O)(=O)n1nc(-c2ccco2)nc1N`, the inhibition was -5.37% (inactive). Take `COc1ccc(C(CNC(=O)c2cccc(S(=O)(=O)Nc3ccccc3Cl)c2)N2CCOCC2)cc1` (stereo not drawn): the inhibition was -26.9% (inactive). As to `CN(C)c1ccc(N/C=C/C(=O)C(F)(F)F)cc1`, the inhibition was 57.6% (active). For `CCn1cc(C(=O)NC2CCCCCC2)c(=O)c2cc(S(=O)(=O)N3CCCCC3)ccc21` the value was 0.56% (inactive); for `Cc1nc2c(c(C)nn2-c2ccccc2)c(C)c1C`, 15.1% (inactive). With `Cc1ccccc1S(=O)(=O)N1[C@@H](c2cccc(Cl)c2)C(C(=O)O)=CC[C@H]1c1ccc(Cl)cc1`, the inhibition was -219% (inactive). For `CCOC(=O)N1CCC(c2cc(=O)n(-c3ccccc3)[nH]2)CC1` the value was 37.3% (active); for `Cc1n[nH]c(=O)c2c(NC(=O)CSc3ccccc3F)oc(C)c12`, -2.53% (inactive); for `Cc1cc(OCC(=O)N(C)c2c(N)n(Cc3ccccc3)c(=O)[nH]c2=O)c(C(C)C)cc1Cl`, 0.25% (inactive). For `CCOc1c(Br)cc(/C=C2\C(=O)N(CCC#N)N=C2C)cc1OC` the value was 39.6% (active); for `CN1C(C(=O)NCc2ccco2)CC2Cn3c(nc4ccccc43)C21` (stereo not drawn), 6.49% (inactive); for `COc1c(O)cc2oc(-c3ccc(O)c(O)c3)cc(=O)c2c1O`, 37% (active). As to `O=C(Nc1ccc(S(=O)(=O)N2CCCCC2)cc1)C1CCN(C(=O)c2ccc(F)cc2)CC1`, the inhibition is -4.69% (inactive). In the case of `CCCCN(C(=O)CCNC(=O)NC12CC3CC(CC(C3)C1)C2)c1c(N)n(CCCC)c(=O)[nH]c1=O`, the inhibition was -0.02% (inactive). For `CSc1nsc(NC(=O)Nc2ccccc2)n1` the value was -11% (inactive); for `COc1ccc(C(=O)NCC(=O)N/N=C/c2ccc([N+](=O)[O-])s2)cc1OC`, 27.8% (inactive). Turning to `COCCNC(=O)Nc1ccc2nc(-c3ccco3)c(-c3ccco3)nc2c1`, the inhibition was 69.1% (active). For `O=S(=O)(ON(c1ccccc1)S(=O)(=O)c1ccccc1)c1ccccc1`, the inhibition was -0.47% (inactive). As to `OCCn1c(-c2ccccc2)csc1=Nc1ccccc1`, the inhibition was -1.25% (inactive). In the case of `O=C(Cc1ccccc1)Nc1cccc(NC(=O)c2ccccc2)c1`, the inhibition is -4.68% (inactive). In the case of `CCOc1ccc(CCNC(=O)CN2C(=O)NC3(CCc4ccccc43)C2=O)cc1OCC` (stereo not drawn), the inhibition is 1.55% (inactive). Consider `CCOc1ccc(NC(=O)CSc2nc3c(c(=O)n2-c2ccccc2OC)SCC3)cc1`, for which the inhibition is 9.5% (inactive). As for `NC(=O)NCCCC(=O)O`, the inhibition is 6.89% (inactive). As for `c1ccc(CSc2nnc(-c3ccco3)c(-c3ccco3)n2)cc1`, the inhibition is 59.8% (active). For `O=c1c2ccccc2ncn1/N=C/c1ccccc1` the value was -0.07% (inactive); for `Cc1ccc(S(=O)(=O)N2[C@@H](c3ccccc3F)C(C(=O)O)=CC[C@H]2c2ccc(Cl)cc2)cc1`, -60.4% (inactive); for `Cc1oc2c(c1C(=O)N1CCOCC1)C(=O)c1ccccc1C2=O`, 49% (active). For `Cc1c(C)c2ccc(OCC(=O)N3CCC(C(=O)O)CC3)c(C)c2oc1=O` the value was -1.66% (inactive); for `O=C1c2ccccc2C(=O)c2c1cccc2N1CCN(C/C=C/c2ccccc2)CC1`, 1.48% (inactive). Consider `CCc1nnc(NC(=O)CSc2nc(SC)ns2)s1`, for which the inhibition was 47.1% (active). Take `Cc1ccc(/C=C2\SC(=S)N(CCC(=O)Nc3ccc(O)cc3)C2=O)cc1`: the inhibition was -1.64% (inactive). Take `O=C(Cc1cc(=O)[nH][nH]1)N/N=C/c1ccccc1[N+](=O)[O-]`: the inhibition was 49.5% (active). As for `Cc1cc(NC(=O)C(C)N2C(=O)c3ccccc3S2(=O)=O)no1` (stereo not drawn), the inhibition was 12.5% (inactive).

As for `COc1ccc(N2CCN(C(C)=C3C(=O)c4ccccc4C3=O)CC2)cc1`, the inhibition is 2.82% (inactive). In the case of `Cc1ccc2nc(NC(=O)CSc3nc(=O)n(CCCN(C)C)c4c3CCC4)sc2c1`, the inhibition is -12.3% (inactive). Regarding `COc1ccc2c(c1)OC(O)(C(F)(F)C(F)F)CC2=O` (stereo not drawn), the inhibition was 42% (active).

Consider `CCC(C)NC(=O)C1c2ccccc2Oc2ccccc21` (stereo not drawn), for which the inhibition was 2.29% (inactive). In the case of `C=CCOc1c(Br)cc(/C=N\n2nnnc2N)cc1OC`, the inhibition was 0.64% (inactive). As for `Nc1c(-c2ccccc2)nnn1Cc1ccccc1`, the inhibition was 16.3% (inactive). Regarding `O=C(c1[nH]ncc1-c1ccc(Cl)cc1)C1CO1` (stereo not drawn), the inhibition was 69.7% (active). For `COc1cccc(N2CC(NS(=O)(=O)c3cccs3)CC2=O)c1` (stereo not drawn) the value was 7.08% (inactive). As to `Cc1cccc(C(=O)NCCCN(C)CCCNC(=O)c2cccc(C)c2)c1`, the inhibition was -1.1% (inactive). In the case of `CN1CCN(/N=C/c2ccc(-c3ccc([N+](=O)[O-])cc3)o2)CC1`, the inhibition was 3.62% (inactive).

Take `CN(C(=O)COC(=O)c1nc(Cl)ccc1Cl)C1CCS(=O)(=O)C1` (stereo not drawn): the inhibition was 3.97% (inactive). For `Cc1ccc(NS(=O)(=O)c2ccc(C(=O)NCCCN3CCOCC3)cc2)cc1` the value was 10.7% (inactive); for `CCOC(=O)[C@H]1[C@H]2COc3ccc(Cl)cc3[C@@H]2N2C(=O)c3cc(C)ccc3NC(=O)[C@@]12C`, 1.13% (inactive). For `CCn1c(SCC(=O)N/N=C/c2ccncc2)nc2ccccc21`, the inhibition is -0.27% (inactive). Take `Cc1cccc(N2CCN(c3ccc(NC(=O)/C=C\C(=O)O)cc3)CC2)c1`: the inhibition was 42.2% (active). For `CCOC(=O)c1c(C)[nH]c(C(=O)OCC(=O)N2CCCC2=O)c1C` the value was -4.82% (inactive); for `O=[N+]([O-])c1ccc(Sc2n[nH]c(-c3ccco3)n2)nc1`, 5.75% (inactive); for `CC(C)(C)n1cnnc1Sc1ccc([N+](=O)[O-])cn1`, 39.1% (active). As for `CCC(C)Cn1c(O)cc2nn(-c3nc4ccccc4s3)c(=O)c-2c1C` (stereo not drawn), the inhibition was 36% (active).

Consider `Cc1ccc(S(=O)(=O)N2CCCCC2)cc1C(=O)N(C)CC(=O)Nc1cccc(F)c1`, for which the inhibition was 6.24% (inactive). As to `CCOc1ccc(/C=N/NC(=O)CSc2ccccn2)cc1O`, the inhibition was 1.26% (inactive).

For `Cc1cc(C(=O)N/N=C/c2ccc(O)c([N+](=O)[O-])c2)c(C)n1-c1ccc(F)cc1`, the inhibition is 23.2% (inactive).

As to `Cc1ccc(Cn2c(=N)c(S(=O)(=O)c3ccc(C)cc3)cc3c(=O)n4ccccc4nc32)cc1`, the inhibition is 1.35% (inactive). On to `CC1(OC(=O)CCc2ccccc2)C(=O)C=C2C=C(c3ccc(C#N)cc3)N(CCc3ccccn3)C=C2C1=O` (stereo not drawn), for which the inhibition was 27.9% (inactive). Turning to `COc1ccc2c(c1)C(=O)Nc1cc(Cl)ccc1N2`, the inhibition was 9.43% (inactive).

Take `O=C(OCc1nnc(-c2ccccc2)o1)c1cc(=O)[nH]c2ccccc12`: the inhibition was 8.64% (inactive). As to `CCC(Oc1ccccc1C)C(=O)Nc1ccc(S(=O)(=O)Nc2cc(C)on2)cc1` (stereo not drawn), the inhibition was -0.82% (inactive).

Consider `Cc1ccc(C(=O)N/N=C/c2cccc3ccccc23)cn1`, for which the inhibition is 0.98% (inactive). `O=C(Cc1c[nH]c2ccccc12)OCCOC(=O)Cc1c[nH]c2ccccc12`: the inhibition is -2.78% (inactive). For the compound `CC(C)N(Cc1ccccc1)C(=O)COC(=O)c1ccccc1SCC(=O)N1CCCC1`, the inhibition was 8.57% (inactive). Regarding `Cc1ccc(S(=O)(=O)N2[C@@H](c3cccc(Cl)c3)C(C(=O)O)=CC[C@H]2c2ccc(Cl)c(Cl)c2)cc1`, the inhibition is -207% (inactive).

On to `O=C(O)c1cccc(NC(=S)N/N=C/c2c[nH]c3ccccc23)c1`, for which the inhibition is 48.7% (active). As to `O=C(Nc1ccc(S(=O)(=O)Nc2nccs2)cc1)c1cc(=O)[nH]c2ccccc12`, the inhibition was -5.17% (inactive). Regarding `COc1ccc(NC(=O)CSc2ncnc3[nH]ncc23)cc1`, the inhibition was 36.4% (active). For the compound `CC/C(=N/Nc1ccccc1)c1cnnc(SC)n1`, the inhibition was 46.9% (active). Take `CCc1noc(C)c1C(=O)N1CCCSC1=Nc1ccccc1OC`: the inhibition was -0.08% (inactive). On to `O=C(NCC1CC1)c1onc(CSc2ccccc2)c1C(=O)NCC1CC1`, for which the inhibition is 4.37% (inactive). In the case of `Cc1ccc(C)c(-c2nnc(NC(=O)CS(=O)(=O)c3ccccc3)o2)c1`, the inhibition is 9.44% (inactive). For the compound `COc1ccc(NC(=O)CSc2nc(C)cs2)cc1`, the inhibition is 4.13% (inactive). Take `CCOC(=O)c1c(-c2ccc(C)cc2)csc1/N=C(\C)C1=C(O)c2ccccc2C1=O`: the inhibition was 7.75% (inactive). On to `COc1cccc(CC(=O)Nc2nc(-c3ccc(OC)c(OC)c3)cs2)c1`, for which the inhibition was -14.6% (inactive).

For the compound `CCC1(CC)Cc2ccccc2-c2nc(CCl)[nH]c(=O)c21`, the inhibition was 84.7% (active). For `CC(=O)CC(CC(=O)NC1CCCCC1)c1ccccc1` (stereo not drawn) the value was 5.92% (inactive); for `COc1ccc2oc(=O)c(C(=O)NCc3ccccn3)cc2c1`, 3.7% (inactive); for `C#CCOCCOCCOCCNc1nc(N2CCN(C(=O)CCCCCCCCCCNC(=O)Cn3cc(CCCCCN)nn3)CC2)nc(N2CCN(C(=O)CCCCCCCCCCNC(=O)[C@H](CO)n3cc(CCCSC)nn3)CC2)n1`, 4.11% (inactive). For `Cc1nc2ncnn2c(C)c1CCC(=O)N1CCN(C(=O)c2ccco2)CC1` the value was 50.8% (active); for `O=S(=O)(Nc1ccc(OC(F)(F)F)cc1)c1cccc2nonc12`, 10.2% (inactive). For `CC1(C)CC(=O)c2ccc(O)cc2O1` the value was 8.19% (inactive); for `COc1cccc(N2CC(NC(=O)c3ccc4ccccc4c3)CC2=O)c1` (stereo not drawn), -0.99% (inactive). For `CC(CCN1CCN=C1N(C)C)c1ccccc1` (stereo not drawn), the inhibition was 4.27% (inactive). Consider `c1ccc(NCc2cccc3ccccc23)nc1`, for which the inhibition is -6.32% (inactive). For `O=C(CSC(=S)N1CCOCC1)c1cc(Br)cc(Br)c1O` the value was -51.7% (inactive); for `COc1cc(C(=O)NC2CCN(Cc3ccccc3)CC2)cc(Cl)c1OC(C)C`, -0.77% (inactive).

On to `Cc1ccc(SCc2cc(=O)[nH]c(N3CCCCC3)n2)cc1`, for which the inhibition is -1.38% (inactive). Turning to `CC(=O)N(C1=C(Cl)C(=O)c2ccccc2C1=O)c1ccc(C(=O)O)cc1`, the inhibition was 79.7% (active). Consider `O=S(=O)(O)Oc1c[nH]c2ccccc12`, for which the inhibition is 62.3% (active). For the compound `CC1CCN(C(=O)COC(=O)c2cc(S(=O)(=O)N3CCOCC3)ccc2Cl)CC1`, the inhibition is -3.67% (inactive). Regarding `O=[N+]([O-])c1ccccc1NCc1ccc(Cl)cc1`, the inhibition is 1.08% (inactive).
